Experimental data reported in PubChem BioAssay AID1159580 (chemical genetic matrix, 2015).
In all, about 5,500 compounds went through this assay and about 2,000 (36%) were called active. Roughly 18% stayed inconclusive and do not appear here. No stated cut-off is given here; in the data, active means normalized growth mostly below about 0.91 (no sharp cut-off); inconclusive means no clear call, values can overlap the other calls; inactive means mostly above about 0.92. Some of the results follow.

Assay: chemical genetic growth profiling, strain panel (AID 1159580);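 further: tested at 20 µM; growth read once vehicle control cultures reached saturation at 30 °C; 1 = growth at the plate median or of vehicle wells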
Settings: S. cerevisiae deletion strains, growth OD
[1] = locus YAL013W, strain DEP1, stronger effect = lower value
[2] = locus YDR150W, strain NUM1, stronger effect = lower value
[3] = locus YMR263W, strain SAP30, stronger effect = lower value
[4] = locus YMR307W, strain GAS1, stronger effect = lower value
[5] = locus YNL153C, strain GIM3, stronger effect = lower value
[6] = locus YNL322C, strain KRE1, stronger effect = lower value
[7] = locus YPL055C, strain LGE1, stronger effect = lower value
[8] = locus YPL241C, strain CIN2, stronger effect = lower value
[9] = locus YBR229C, strain ROT2, stronger effect = lower value
[10] = locus YDL101C, strain DUN1, stronger effect = lower value
[11] = locus YGR078C, strain PAC10, stronger effect = lower value
[12] = locus YHR030C, strain SLT2, stronger effect = lower value
[13] = locus YJL095W, strain BCK1, stronger effect = lower value
[14] = locus YLR039C, strain RIC1, stronger effect = lower value
[15] = locus YLR262C, strain YPT6, stronger effect = lower value
[16] = locus YOR061W, strain CKA2, stronger effect = lower value

Measured: normalized growth

CC(C)(C)C1(O)CCN2CC3c4ccccc4CCc4cccc(c43)C2C1 (centres undefined)
inactive: [1] 1.02 | locus YAL040C, strain CLN3, stronger effect = lower value 0.975 | locus YCL061C, strain MRC1 (second series), stronger effect = lower value 0.986 | [2] 1 | locus YDR363W, strain ESC2, stronger effect = lower value 1.04 | locus YER002W, strain NOP16, stronger effect = lower value 0.993 | [3] 1.01 | [4] 1.02 | [5] 0.983 | locus YNL175C, strain NOP13, stronger effect = lower value 0.996 | locus YNL197C, strain WHI3, stronger effect = lower value 0.972 | locus YNL224C, strain SQS1, stronger effect = lower value 0.997 | [6] 1.01 | locus YOR083W, strain WHI5 (second series), stronger effect = lower value 1.01 | [7] 1.02 | [8] 0.999

CC1(C)OC(=O)C=CC2(C)C1CC(O)C1(C)C2CCC2(C)C(c3ccoc3)OC(=O)C3OC321 (centres undefined)
inactive: [1] 1.02 | locus YBR021W, strain FUR4, stronger effect = lower value 0.971 | [9] 1.01 | locus YCL029C, strain bik1, stronger effect = lower value 1.02 | locus YDL035C, strain GPR1, stronger effect = lower value 1.01 | locus YDL074C, strain BRE1, stronger effect = lower value 1.02 | [10] 1.01 | locus YDL134C, strain PPH21, stronger effect = lower value 1.01 | locus YDL185W, strain tfp1, stronger effect = lower value 1.02 | locus YDL192W, strain arf1, stronger effect = lower value 1.01 | locus YDR101C, strain arx1, stronger effect = lower value 0.998 | locus YDR162C, strain NBP2, stronger effect = lower value 1.04 | locus YDR318W, strain mcm21, stronger effect = lower value 1.01 | locus YDR388W, stronger effect = lower value 1.02 | locus YDR502C, strain sam2, stronger effect = lower value 1.04 | locus YER110C, stronger effect = lower value 1.02 | locus YER155C, strain BEM2, stronger effect = lower value 0.996 | locus YER167W, strain BCK2, stronger effect = lower value 0.997 | locus YGL078C, strain dbp3, stronger effect = lower value 1.01 | locus YGL086W, strain mad1, stronger effect = lower value 1.01 | locus YGL248W, strain PDE1, stronger effect = lower value 1.01 | [11] 1 | locus YGR135W, strain pre9, stronger effect = lower value 1.04 | locus YGR252W, strain gcn5, stronger effect = lower value 0.965 | [12] 1.01 | locus YHR079C, strain IRE1 (second series), stronger effect = lower value 1.01 | locus YHR094C, strain hxt1, stronger effect = lower value 1.02 | locus YHR129C, strain ARP1, stronger effect = lower value 1 | locus YHR200W, strain rpn10, stronger effect = lower value 1.01 | locus YIL066C, strain RNR3, stronger effect = lower value 1.01 | locus YIL073C, strain SPO22, stronger effect = lower value 1.03 | locus YIL125W, strain kgd1, stronger effect = lower value 1.02 | locus YIR030C, strain dcg1, stronger effect = lower value 1.01 | [13] 1.03 | locus YJL134W, strain LCB3, stronger effect = lower value 1.01 | locus YJL168C, strain set2, stronger effect = lower value 1.01 | locus YJL187C, strain SWE1 (second series), stronger effect = lower value 1.01 | locus YKL009W, strain mrt4, stronger effect = lower value 1.01 | locus YKL068W, stronger effect = lower value 1.02 | locus YKL085W, strain MDH1 (second series), stronger effect = lower value 1 | locus YKL085W, strain MDH1, stronger effect = lower value 1 | locus YKR001C, strain vps1, stronger effect = lower value 1.04 | [14] 1.05 | locus YLR058C, strain SHM2, stronger effect = lower value 1.01 | locus YLR102C, strain apc9, stronger effect = lower value 1.01 | [15] 1.09 | locus YLR268W, strain sec22, stronger effect = lower value 1.02 | locus YLR330W, strain CHS5, stronger effect = lower value 1.01 | locus YLR342W, strain FKS1 (second series), stronger effect = lower value 0.995 | locus YLR371W, strain rom2, stronger effect = lower value 0.997 | locus YLR418C, strain cdc73, stronger effect = lower value 1.05 | locus YML016C, strain PPZ1, stronger effect = lower value 1.01 | locus YML032C, strain rad52, stronger effect = lower value 1.02 | locus YML124C, strain tub3, stronger effect = lower value 1.01 | locus YMR078C, strain ctf18, stronger effect = lower value 1 | locus YMR223W, strain ubp8, stronger effect = lower value 1.01 | [3] 1.01 | [4] 1.06 | locus YNL067W, strain RPL9B, stronger effect = lower value 1.02 | [5] 1.01 | locus YNL233W, strain BNI4, stronger effect = lower value 1.01 | locus YNL250W, strain rad50, stronger effect = lower value 1.01 | locus YNL271C, strain bni1, stronger effect = lower value 1.01 | locus YNL298W, strain CLA4, stronger effect = lower value 1.04 | locus YNL307C, strain MCK1, stronger effect = lower value 1.02 | [6] 1 | locus YNR052C, strain pop2, stronger effect = lower value 1.02 | locus YOL012C, strain htz1 0.873 | locus YOL147C, strain pex11, stronger effect = lower value 1.01 | [16] 1.01 | locus YOR069W, strain VPS5, stronger effect = lower value 1.01 | locus YOR136W, strain idh2, stronger effect = lower value 1.02 | locus YOR144C, strain elg1, stronger effect = lower value 1.01 | locus YOR184W, strain ser1, stronger effect = lower value 0.995 | locus YOR316C, strain cot1, stronger effect = lower value 1.02 | [8] 1.01 | locus YPR119W, strain clb2, stronger effect = lower value 1 | locus YPR141C, strain kar3, stronger effect = lower value 1.01 | locus YPR167C, strain met16, stronger effect = lower value 1 | strain wtn01, stronger effect = lower value 1.01

Cc1ccc(NC(=O)c2c(F)cccc2Cl)c(C(=O)Nc2ccc(F)cc2)c1
inactive: [1] 0.993 | [9] 0.998 | [10] 1.02 | [2] 1.02 | locus YEL061C, strain CIN8, stronger effect = lower value 0.987 | [11] 1.02 | locus YGR229C, strain SMI1, stronger effect = lower value 1.01 | [12] 1.06 | locus YHR087W, strain rtc3, stronger effect = lower value 0.976 | locus YJR043C, strain POL32, stronger effect = lower value 1.02 | locus YJR075W, strain HOC1, stronger effect = lower value 1.01 | [14] 0.868 | locus YLR058C, strain SHM2 (second series), stronger effect = lower value 0.995 | locus YLR085C, strain ARP6, stronger effect = lower value 1.03 | [15] 0.933 | locus YML094W, strain GIM5, stronger effect = lower value 1.01 | locus YMR219W, strain ESC1, stronger effect = lower value 1 | [3] 1 | [4] 1.1 | [5] 1.03 | locus YNL298W, strain CLA4 (second series), stronger effect = lower value 1.02 | [6] 0.997 | locus YNR030W, strain Alg12, stronger effect = lower value 1 | locus YOL006C, strain TOP1, stronger effect = lower value 1.02 | [7] 0.952 | [8] 1.03 | locus YPR135W, strain CTF4, stronger effect = lower value 1.05

Cc1ccc(NC(=O)c2ccccc2N=Cc2cc(Cl)cc(Cl)c2O)c(N=Cc2cc(Cl)cc(Cl)c2O)c1
inactive: locus YAR019C, strain CDC15, stronger effect = lower value 0.926 | locus YBL105C, strain PKC1, stronger effect = lower value 0.926 | locus YBR135W, strain CKS1, stronger effect = lower value 0.921 | locus YBR136W, strain MEC1, stronger effect = lower value 0.927 | locus YBR160W, strain CDC28, stronger effect = lower value 0.934 | locus YDL017W, strain CDC7, stronger effect = lower value 0.927 | locus YDL028C, strain MPS1, stronger effect = lower value 0.927 | [10] 0.962 | locus YDL108W, strain KIN28, stronger effect = lower value 0.925 | locus YDL132W, strain cdc53, stronger effect = lower value 0.937 | locus YDR052C, strain DBF4, stronger effect = lower value 0.93 | locus YDR054C, strain cdc34, stronger effect = lower value 0.911 | locus YDR226W, strain ADK1, stronger effect = lower value 0.925 | locus YFL009W, strain cdc4, stronger effect = lower value 0.93 | locus YFL029C, strain CAK1, stronger effect = lower value 0.909 | locus YFR003C, strain YPI1, stronger effect = lower value 0.913 | locus YFR028C, strain CDC14, stronger effect = lower value 0.933 | locus YIL147C, strain SLN1, stronger effect = lower value 0.914 | locus YJL128C, strain PBS2, stronger effect = lower value 0.885 | locus YJR016C, strain ILV3, stronger effect = lower value 0.934 | locus YKL193C, strain SDS22, stronger effect = lower value 0.924 | locus YMR001C, strain CDC5, stronger effect = lower value 0.925 | locus YMR277W, strain FCP1, stronger effect = lower value 0.935 | locus YNL006W, strain LST8, stronger effect = lower value 0.931 | locus YNL161W, strain CBK1, stronger effect = lower value 0.906 | locus YNL207W, strain RIO2, stronger effect = lower value 0.922 | locus YNL222W, strain SSU72, stronger effect = lower value 0.929 | locus YOL078W, strain AVO1, stronger effect = lower value 0.928 | locus YOR329C, strain SCD5, stronger effect = lower value 0.913 | locus YPL209C, strain IPL1, stronger effect = lower value 0.929 | locus YPR025C, strain CCL1, stronger effect = lower value 0.928 | locus YPR106W, strain ISR1, stronger effect = lower value 0.936 | locus YPR111W, strain DBF20, stronger effect = lower value 0.916 | strain NNK1, stronger effect = lower value 0.91 | strain TSCII, stronger effect = lower value 0.922
active: locus YDL214C, strain PRR2, stronger effect = lower value 0.459 | locus YDR477W, strain SNF1, stronger effect = lower value 0.284 | locus YER123W, strain YCK3, stronger effect = lower value 0.252 | locus YER133W, strain GLC7, stronger effect = lower value 0.365 | locus YFR019W, strain FAB1, stronger effect = lower value 0.598 | locus YGR040W, strain KSS1, stronger effect = lower value 0.377 | locus YGR052W, strain FMP48, stronger effect = lower value 0.363 | locus YGR092W, strain DBF2, stronger effect = lower value 0.123 | [12] 0.213 | locus YHR079C, strain IRE1, stronger effect = lower value 0.201 | locus YHR082C, strain KSP1, stronger effect = lower value 0.293 | locus YHR205W, strain SCH9, stronger effect = lower value 0.166 | [13] 0.218 | locus YJL157C, strain FAR1, stronger effect = lower value 0.272 | locus YJR066W, strain TOR1 (second series), stronger effect = lower value 0.51 | locus YJR066W, strain TOR1, stronger effect = lower value 0.237 | locus YKL048C, strain ELM1, stronger effect = lower value 0.422 | locus YKL067W, strain YNK1, stronger effect = lower value 0.359 | locus YKL101W, strain HSL1, stronger effect = lower value 0.387 | locus YKL203C, strain TOR2, stronger effect = lower value 0.37 | locus YLR113W, strain HOG1, stronger effect = lower value 0.247 | locus YLR133W, strain CKI1, stronger effect = lower value 0.28 | locus YLR403W, strain SFP1, stronger effect = lower value 0.131 | locus YML070W, strain DAK1, stronger effect = lower value 0.32 | locus YMR205C, strain PFK2 (second series), stronger effect = lower value 0.348 | locus YNL020C, strain ARK1, stronger effect = lower value 0.198 | locus YNL183C, strain NPR1, stronger effect = lower value 0.254 | locus YNL307C, strain MCK1 (second series), stronger effect = lower value 0.188 | locus YOL136C, strain PFK27, stronger effect = lower value 0.25 | [16] 0.197 | locus YOR119C, strain RIO1, stronger effect = lower value 0.39 | locus YOR231W, strain MKK1, stronger effect = lower value 0.255 | locus YPL031C, strain PHO85, stronger effect = lower value 0.291 | locus YPL153C, strain RAD53, stronger effect = lower value 0.324 | locus YPL204W, strain HRR25, stronger effect = lower value 0.313 | locus YPL256C, strain CLN2, stronger effect = lower value 0.294
